A selection: hits, their analogues and other compounds. The true share with any hit is near 3.5%.
HSP90 refold inh = HSP90 inhibitors, primary screen, cell lysate, luminescence. Heat shock protein HSP 90 (rabbit reticulocyte lysate; luciferase refolding). inhibition, % at 5.6 µM. Rabbit reticulocyte lysate, luciferase refolding luminescence, 3 h. AID 1789, 2009. 290,000 tested, 0.91% active;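 active = inhibition above the screen-wide mean plus 3 SD, computed separately per campaign, cut at about 16% in these data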;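 also: 0% = DMSO wells and 100% = 60 µM geldanamycin wells; inhibitors lower the luminescence because luciferase stays unfolded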
PPC-1+TRAIL kill = compounds killing PPC-1 cancer cells with TRAIL present, primary screen, TRAIL potentiator project, ATPLite luminescence, uHTS; cell killing (% activity), % at 4 µM or 5 µM; PPC-1 cells + TRAIL, ATPLite viability luminescence; 220,000 tested, 0.41% active;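 active = cell killing above 50% in the first pass at 4 µM, then a duplicate retest at 5 µM averaging 50% or more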;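 also: plate controls were cells with TRAIL plus DMSO for no effect and medium-only wells lacking cells for full effect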
TROY signal inh = inhibitors of TROY-driven NF-kB signaling, primary screen, Q293 LMP1-TROYcd cells, NF-kB luciferase, uHTS; Q293 LMP1-TROYcd NF-kB luciferase reporter, 4 h; inhibition, % at 10 µM; 360,000 tested, 0.98% active;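 active = compounds whose plate-normalised and pattern-corrected inhibition of the luciferase reporter signal at the single screening dose is 50% or more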
Platelet DG rel = inhibitors of platelet dense granule secretion, primary screen, cell-based, MLPCN, human platelets | human platelet-rich plasma, SFLLRN dense granule ATP release, luminescence | inhibition, %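 (compounds screened at 7.5 µM in platelet-rich plasma)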 | 300,000 tested, 0.22% active;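 active = mean replicate score, as percent of positive control, at or above 50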
TWEAK Fn14 block = inhibitors of TWEAK-Fn14 signaling, primary screen, luciferase reporter cells, uHTS. inhibition, % at 10 µM. 360,000 tested, 2% active. AID 1159606, 2016. TWEAK-stimulated Fn14 reporter cells, luciferase luminescence, 8 h; in the data active = inhibition above about 50%
C8 TRAIL sens = viability loss with TRAIL in NB7+C8 cells, primary screen, TRAIL sensitizer project, cell-based, ATPlite luminescence; inhibition (viability loss, TRAIL sensitization), % at 10 µM; 360,000 tested, 1% active;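 active = compounds causing at least 50% loss of cell viability in the single-dose screen, relative to plate controls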
HSP90 inh confirm = HSP90 inhibitors, confirmation, cell lysate, luminescence. shares compounds with HSP90 refold inh. rabbit reticulocyte lysate, luciferase refolding luminescence, 3 h. inhibition, % at 5.9 µM. 2,300 tested, 64% active. AID 1846, 2009; in the data active = inhibition above about 18%;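 also: 0% = vehicle wells and 100% = reference inhibitor wells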
FLuc counter = firefly luciferase inhibitors, HSP90 counter-screen, confirmation, artefact control for HSP90 inhibitor project, biochemical, luminescence, triplicate; shares compounds with HSP90 refold inh; 2,300 tested, 48% active; purified native firefly luciferase; AID 1847, 2009; inhibition, % at 5.9 µM;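 active = inhibition above the mean inhibition of all tested sample wells plus 3 SD, cut at about 10% in these data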;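 also: 0% = DMSO with luciferase and 100% = wells lacking luciferase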
Target sequence (P08659 whole entry, looked up): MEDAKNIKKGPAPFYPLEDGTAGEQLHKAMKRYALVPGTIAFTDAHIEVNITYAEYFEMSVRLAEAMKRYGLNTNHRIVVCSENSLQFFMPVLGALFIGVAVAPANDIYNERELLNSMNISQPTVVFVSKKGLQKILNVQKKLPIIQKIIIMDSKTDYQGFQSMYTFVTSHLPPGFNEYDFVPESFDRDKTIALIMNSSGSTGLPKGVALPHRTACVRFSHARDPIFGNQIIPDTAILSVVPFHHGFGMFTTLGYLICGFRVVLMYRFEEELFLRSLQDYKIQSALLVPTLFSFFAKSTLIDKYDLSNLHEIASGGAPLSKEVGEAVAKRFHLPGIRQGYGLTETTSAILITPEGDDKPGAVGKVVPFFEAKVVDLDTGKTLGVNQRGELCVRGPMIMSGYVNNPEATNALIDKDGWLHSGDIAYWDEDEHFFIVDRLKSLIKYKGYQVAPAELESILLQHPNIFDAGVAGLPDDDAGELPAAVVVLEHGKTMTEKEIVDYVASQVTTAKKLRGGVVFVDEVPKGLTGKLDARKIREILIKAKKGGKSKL
* = called active by the depositor; · = not tested or not shown.

SMILES	HSP90 refold inh	PPC-1+TRAIL kill	TROY signal inh	Platelet DG rel	TWEAK Fn14 block	C8 TRAIL sens	HSP90 inh confirm	FLuc counter
Cc1nnc(N/N=C/c2cc(C)n(-c3ccc(F)cc3)c2C)n1N	19*	14	0	-12	-22	2	-6	-7
Clc1ccc(-n2nnc(-c3nccs3)n2)cc1Cl	6	23	-17	2	20	35	·	·
COc1ccc(N2CCC(CNC(=S)Nc3cccc(OC)c3)C2)cc1 (stereo not drawn)	18*	14	·	6	·	·	0	-10
CCCCOC(=O)Nc1nnc(CC)s1	29*	34	-32	-7	-6	23	1	-20
COc1ccc(-c2csc(C(C)(O)c3cccc(F)c3)n2)cc1OC (stereo not drawn)	·	·	3	·	-2	-25	·	·
Cc1ccc(C)c(C(=O)CN2C(=O)NC3(CCCCCC3)C2=O)c1	·	·	-5	·	-6	-26	·	·
C=CCc1cccc(C=Nc2cc(Br)ccc2O)c1O	44*	17	-6	0	15	7	80*	-8
O=C(c1nc2ccccn2c1CNCCn1ccc2ccccc21)N1CCOCC1	-2	5	-13	1	16	3	·	·
C=CCC[C@@H](Cc1ccc(F)cc1)C(=O)OC[C@@H](Cc1c[nH]c2ccccc12)NC(=O)[C@@H](CC=C)CC(=O)N(CCO)Cc1ccccc1	·	·	26	·	49	17	·	·
Cc1noc(C)c1COC(=O)c1cccc(N(C)C)c1	5	10	-16	-2	-17	-14	·	·
Cc1ccc(C(=O)CN2/C(=C(\O)c3ccccc3)C(=O)c3ccccc3S2(=O)=O)c(C)c1	40*	13	37	8	2	28	14	0
CSc1ccccc1-c1nnc(-c2ccc(Cl)cc2Cl)o1	2	24	-96	-4	-49	45	·	·
Nn1cnc2c(c1=O)C1(CCCCC1)Cc1ccccc1-2	-4	6	1	-3	12	-1	·	·
CN(Cc1cc(=O)[nH]c2ccccc12)C(=O)c1ccccc1	-4	-1	-28	6	-10	-4	·	·
N#CCC(=O)Nc1ccc(C(=O)OCC(=O)Nc2ccc3ccccc3c2)cc1	·	·	8	·	-95	20	·	·
Cc1ccc(C(=O)OCC(=O)NC2CCCC(C)C2C)cc1S(=O)(=O)N1CCCCC1 (stereo not drawn)	·	·	17	·	2	19	·	·
CN(C)c1ccc(NC(=S)c2ccccn2)cc1	66*	69*	81*	33	99*	85*	94*	90*
c1ccc(OCc2nc3ccccc3s2)cc1	17*	12	-37	1	-4	10	25*	8
c1cc2c(cc1Nc1nc(-c3ccc4c(c3)OCO4)cs1)OCCO2	37*	-3	44	0	56*	4	23*	-10
CC(C)C1Cc2[nH]c(=S)[nH]c(=O)c2C(c2ccc(F)cc2)O1 (stereo not drawn)	·	·	-3	·	-2	-6	·	·
CCC(=O)Nc1ccc(N2CCN(C(=O)c3cccs3)CC2)cc1	-4	19	-3	-3	-4	-4	·	·
Fc1ccc(N/N=C/c2ccncc2)c(F)c1	-3	9	-22	14	-15	9	·	·
COc1ccc2[nH]c(-c3ccc(C)cc3)cc(=O)c2c1	25*	73*	42	14	75*	85*	56*	33*
Cc1ccc(-c2nc3c4ccccc4ccn3c2Cc2ccccc2)cc1	·	·	-9	·	8	-2	·	·
Cc1ccc(-c2csc3ncnc(SCC(=O)NCc4ccc5c(c4)OCO5)c23)cc1	2	8	12	2	23	-11	·	·
SMILES	HSP90 refold inh	PPC-1+TRAIL kill	TROY signal inh	Platelet DG rel	TWEAK Fn14 block	C8 TRAIL sens	HSP90 inh confirm	FLuc counter
COc1cccc(C(=O)Nc2ccc(N3CCN(S(C)(=O)=O)CC3)cc2)c1	18*	33	-30	-5	-12	13	-8	-19
COc1ccccc1NS(=O)(=O)c1cc(C(=O)NCCCN2CCCC2=O)ccc1C	·	·	13	·	12	2	·	·
S=C(NCc1cccnc1)c1ccccc1	19*	·	-16	-6	10	-21	0	-2
NS(=O)(=O)c1ccc(NCc2c(F)cccc2Cl)cc1	-1	3	-48	4	6	1	·	·
CCN(CC)CCN(C(=O)c1ccc2ncsc2c1)c1nc2cc3c(cc2s1)OCO3	34*	·	-75	-7	-41	7	34*	16*
CC(C)OC(=O)c1sc2nc(-c3ccccc3)ccc2c1N	44*	32	80*	3	91*	54*	54*	52*
CC/C(=N/NC(=O)c1ccccc1O)c1c(C)[nH]n(-c2ccccc2)c1=O	·	·	-18	0	-4	20	·	·
Cc1nc(NC(=O)c2ccco2)sc1C(=O)O	54*	·	36	31	59*	6	64*	-13
Cc1ccc2nc(-c3cccc(N)c3)[nH]c2c1	18*	43	12	20	61*	68*	45*	33*
CCC(=O)N1CCc2cc(S(=O)(=O)CCC(=O)NCc3ccco3)ccc21	23*	36	10	-4	101*	-6	-6	-10
Cc1ccc(C(=O)NC2CCCCCCC2)c(Cl)c1	42*	·	40	-7	75*	61*	63*	53*
O=[N+]([O-])c1ccccc1COc1ccc(Cl)c2cccnc12	21*	·	-3	5	65*	16	48*	32*
CCCOC(=O)Nc1ccc(N2CCCCC2)cc1	21*	38	-52	-5	26	34	34*	21*
CC(C)C/C(O)=C/c1nc2cc(Cl)ccc2oc1=O	6	30	2	-11	17	15	·	·
Cc1nn(Cc2ccc(Cl)cc2Cl)c(C)c1NC(=O)c1nn(C)cc1Cl	-3	-7	1	8	-1	4	·	·
COc1ccc(N(C(C)C(=O)Nc2ccc(S(=O)(=O)N3CCOCC3)cc2)S(C)(=O)=O)cc1 (stereo not drawn)	1	-6	7	6	31	-2	·	·
O=C(CCN1C(=O)c2ccccc2C1=O)NCc1ccccc1	41*	·	0	5	0	2	0	-7
CC(C)c1nnc(NC(=O)CCC(=O)NC2CCCCCC2)s1	-3	·	27	-6	-5	19	·	·

Source: PubChem
